Values joined by “and” are separate entries in the source; they are usually repeats but may differ in a detail not shown here. Equal values may be shown once. About 83,000 compounds went through this panel and 20% of them were active in at least one assay; those are over-represented in the sample as a whole.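 Single-concentration screen, 48 h exposure, 96-well plates. Endpoint: percent growth. Below 10 = active.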 Active and inactive are the calls of the source.
Legend:
Assay in all cases: NCI-60 one-dose screen, 48 h (100 = growth as untreated, 0 = no growth, -100 = all killed)
Conditions in all cases: 10 µM unless noted
K-562 leukemia = test system: K-562 leukemia
MALME-3M melanoma = test system: MALME-3M melanoma
MDA-MB-231 breast = test system: MDA-MB-231 breast
RXF 393 renal = test system: RXF 393 renal
SF-268 CNS = test system: SF-268 CNS
SF-295 CNS = test system: SF-295 CNS
SF-539 CNS = test system: SF-539 CNS
M14 melanoma = test system: M14 melanoma
HCT-15 colon = test system: HCT-15 colon
UACC-257 melanoma = test system: UACC-257 melanoma

| SMILES | growth (K-562 leukemia) | growth (MALME-3M melanoma) | growth (MDA-MB-231 breast) | growth (RXF 393 renal) | growth (SF-268 CNS) | growth (SF-295 CNS) | growth (SF-539 CNS) | growth (M14 melanoma) | growth (HCT-15 colon) | growth (UACC-257 melanoma) |
| --- | --- | --- | --- | --- | --- | --- | --- | --- | --- | --- |
| NCCc1ccc(OCc2ccccc2)c(OCc2ccccc2)c1 | 30.8% (inactive) | 106% (inactive) | 79.2% (inactive) | 62.2% (inactive) | 89.2% (inactive) | 97.1% (inactive) | 93.1% (inactive) | 102% (inactive) | 75.3% (inactive) |  |
| Cc1c(N)nc([C@H](CC(N)=O)NC[C@H](N)C(N)=O)nc1C(=O)N[C@H](C(=O)N[C@H](C)[C@@H](O)[C@H](C)C(=O)N[C@H](C(=O)NCCc1nc(-c2nc(C(=O)NCCC[S+](C)C)cs2)cs1)[C@@H](C)O)C(OC1OC(CO)C(O)C(O)C1OC1OC(CO)C(O)C(OC(N)=O)C1O)c1cnc[nH]1 (stereo not given in full) | 65.8% [2.5 µM] (inactive) | 45.9% [2.5 µM] (inactive) | 99.2% [2.5 µM] (inactive) | 20.5% [2.5 µM] (inactive) | 61.6% [2.5 µM] (inactive) | 8.69% [2.5 µM] (active) | -48.7% [2.5 µM] (active) |  | 67.8% [2.5 µM] (inactive) | 31.9% [2.5 µM] (inactive) |
| CC1=C2C(=O)[C@H]3[C@@H](CC=C4C[C@@H](O)CC[C@@]43C)[C@@H]2CC[C@]12O[C@@H]1C[C@H](C)CN[C@H]1[C@H]2C | 154% (inactive) | 84.6% (inactive) | 105% (inactive) | 98.8% (inactive) | 105% (inactive) | 93.3% (inactive) | 101% (inactive) | 92.9% (inactive) | 94.2% (inactive) | 104% (inactive) |
| COc1cccc2c1cc([N+](=O)[O-])c1c(C(=O)O)cc3c(c12)OCO3 | 73.5% (inactive) and 67.8% (inactive) | 106% (inactive) and 98.7% (inactive) | 88.4% (inactive) and 106% (inactive) | 49.1% (inactive) and 101% (inactive) | 45.9% (inactive) and 113% (inactive) | 44.9% (inactive) and 90.4% (inactive) | 71.9% (inactive) and 90% (inactive) | 84.5% (inactive) and 99% (inactive) | 69.3% (inactive) and 105% (inactive) | 97.7% (inactive) and 111% (inactive) |
| CC[n+]1c(-c2ccccc2)c2cc(N)ccc2c2ccc(N)cc21 | 39% (inactive) | -25% (active) | 33.1% (inactive) | -16.7% (active) | -26.3% (active) | 13.6% (inactive) | -12.7% (active) | 33% (inactive) | 88.9% (inactive) | -19.3% (active) |
| CN1CCN(c2ccc([N+](=O)[O-])c3no[n+]([O-])c23)CC1 | -18.4% (active) | -78.8% (active) | -32.1% (active) | -92.8% (active) | -41.4% (active) | -52% (active) |  | -65.2% (active) | -56.3% (active) | -95.6% (active) |
| CC1=C(CO)C2=C(C)C3(CC3)[C@@](C)(O)C(=O)C2=C1 | 26.3% (inactive) | -87.5% (active) | 4.5% (active) | 8.42% (active) | 4.48% (active) | -8.22% (active) | -62.8% (active) | -59.3% (active) | -22.2% (active) | -1.44% (active) |
| CCC(=O)OC1CCn2c1nc1c2C(=O)C(C)=C(N2CC2)C1=O (stereo not given) | 9.08% (active) | -60.4% (active) | 71.7% (inactive) | -79.8% (active) | 7.54% (active) | 2.01% (active) | -33.6% (active) | -58.1% (active) | 2.82% (active) | -55.7% (active) |
| C[C@H]1CCC/C=C/[C@@H]2C[C@H](O)C[C@H]2[C@H](O)/C=C/C(=O)O1 | 5.56% (active) | -73% (active) | -68% (active) | 11% (inactive) | 10.3% (inactive) | 20.9% (inactive) | 27.1% (inactive) | -9.75% (active) | -28.2% (active) | 13.1% (inactive) |
| C[C@]12CC[C@H](O)CC1=CC[C@@H]1[C@@H]2CC[C@]2(C)C(=O)CC[C@@H]12 | 80.5% (inactive) | 80.9% (inactive) | 106% (inactive) | 110% (inactive) | 106% (inactive) | 102% (inactive) | 100% (inactive) | 101% (inactive) | 99.7% (inactive) | 102% (inactive) |
| Oc1cc[c]([Hg][Cl])cc1 | 60.2% (inactive) | 94.2% (inactive) |  | 116% (inactive) | 95.4% (inactive) | 113% (inactive) | 121% (inactive) | 91.1% (inactive) | 91.4% (inactive) | 99.6% (inactive) |
| CO[C@H](/C(C)=C/C=C/C(C)=C/c1coc(C)n1)[C@H](C)[C@H]1C[C@@H](O)[C@@]2(C)O[C@H]2/C=C/[C@@H](C)[C@@H]2C[C@@H](CC(=O)O2)C[C@H]2O[C@@H]2C(=O)O1 | -31.6% (active) | 15.2% (inactive) | 25.9% (inactive) | 13.7% (inactive) | 32.5% (inactive) | -13.3% (active) | -19.2% (active) | -0.709% (active) | -31% (active) | 19.1% (inactive) |
| CCC1(O)CC(OC2CC(N(C)C)C(OC3CC4OC5CC(=O)C(C)OC5OC4C(C)O3)C(C)O2)c2c(cc3c(c2O)C(=O)c2c(O)ccc(O)c2C3=O)C1C(=O)OC (stereo not given) | -39.7% (active) | -95.3% (active) | -5.87% (active) | -1.64% (active) | -14.3% (active) | -32.7% (active) | -55.6% (active) | -95% (active) | -46.1% (active) | -3.52% (active) |
| COc1ccccc1/C=C(/C)[N+](=O)[O-] | 39.9% (inactive) and 97.5% (inactive) | 72.8% (inactive) and 89.3% (inactive) | 70% (inactive) and 105% (inactive) | -1.25% (active) and 116% (inactive) | 80.5% (inactive) and 99.1% (inactive) | 102% (inactive) and 94.6% (inactive) | 88% (inactive) and 96.8% (inactive) | 79.2% (inactive) and 95% (inactive) | 32.3% (inactive) and 99.8% (inactive) | 80.9% (inactive) and 75% (inactive) |
| Cc1ccc(C(=O)OC(C(=O)O)C(OC(=O)c2ccc(C)cc2)C(=O)O)cc1 (stereo not given) (tested in a mixture with another compound) | 11.1% (inactive) | 51.6% (inactive) |  | 54.1% (inactive) | 68.5% (inactive) | 61.8% (inactive) | 70.2% (inactive) | 45.2% (inactive) | 16.3% (inactive) | 46.1% (inactive) |
